# Screens deposited in PubChem BioAssay by Broad Institute.
# PAX8 inh HTS – inhibitors of PAX8-driven TPO luciferase reporter, primary screen, RMG-I cells, single concentration; SteadyGlo, 24 h; inhibition, % at 12.6 µM; 360,000 compounds, 1.2% hits;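 active = mean replicate inhibition at least 60% with every replicate also reaching 60%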;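 also: luciferase light reporting Pax8 driven TPO promoter activity; plate controls were median of neutral control wells for no effect and mitoxantrone controls for full effect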
# Env fusion inh – inhibitors of HIV-1 Env-driven cell-cell fusion, primary screen, HeLa-JRFL effector, CEM21 target cells, luciferase | inhibition, % at 12.3 µM | 360,000 compounds, 1.1% hits | AID 651610, 2012;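 active = mean replicate inhibition score of at least 50 and every replicate individually at or above 50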;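 also: 0% = plate neutral controls and 100% = maraviroc near 300 nM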
# INS-1E GSIS act – GLuc luminescence reporter in INS-1E cells, primary screen for activators of glucose-dependent secretion of insulin | INS-1E GLuc reporter insulin secretion, 2-3 h | activation, % at 16.6 µM | 370,000 compounds, 0.61% hits | AID 743287, 2014;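 active = lowest replicate activation of at least 40%, so every replicate reaches that level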;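 also: 0% = median of neutral control wells and 100% = median of IBMX positive control wells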
# PGC1a acetyl inh – inhibitors of PGC1a acetylation signal, primary screen, cell-based, U2OS, AlphaScreen, inhibitor mode; AlphaScreen anti-acetyl-lysine; with virally co-expressed GCN5 acetyltransferase; inhibition, % at 15.6 µM; 350,000 compounds, 0.17% hits;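 active = every replicate shows inhibition of at least 40%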;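 also: 0% = neutral control wells and 100% = positive control wells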
# EWS-Fli inh – EWS/Fli-driven NR0B1 reporter inhibitors, primary screen, A673 cells, NR0B1 luciferase, luminescence, MLPCN library. viability-normalised. inhibition, % at 12.6 µM. 350,000 compounds, 0.67% hits. AID 651661, 2012;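 active = mean inhibition of at least 50% after viability correction, with every replicate also passing that limit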;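 also: firefly luciferase signal divided by Alamar Blue viability fluorescence both relative to DMSO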
# CFTR F508del cor – F508del CFTR correction, initial screen, CFBE line, single point; 350,000 compounds, 0.36% hits; CFBE cells, YFP halide quenching; stimulated with forskolin plus potentiator P3; % fluorescence drop versus neutral controls; activity (quench increase), % at 7.58 µM; AID 720511, 2013;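 active = mean added fluorescence quench of at least 8% versus neutral control, with both replicates also reaching 8%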;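 also: cells transiently co-express mutant CFTR-F508del with the halide-sensitive YFP; corrector assay measuring rescue of mutant channel to the surface after 24 h compound exposure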
# Numbers without * were called inactive; i = inactive; x = no result given; ! = a repeat was not active; [ ] = dose if it differs, or a comment. Only some compounds are listed: those with a hit (about 2.7% of all), similar ones and a draw of the others.
SMILES,PAX8 inh HTS,Env fusion inh,INS-1E GSIS act,PGC1a acetyl inh,EWS-Fli inh,CFTR F508del cor
O=[N+]([O-])c1ccc(N2CCOCC2)c2cccnc12,-9,7,75*,x,5,8
Cc1ccccc1S(=O)(=O)N1[C@@H]2Cn3c(ccc(-c4cccnc4)c3=O)[C@H]1[C@@H](C(=O)O)[C@@H]2CO,9,x,7,x,-1,-3
O=C(Cc1cccnc1)N1CCCCN2[C@H](C1)[C@H](c1ccc(C#CC3(O)CCCC3)cc1)[C@@H]2CO,-31,x,6,5,-3,-2
O=C(Cc1ccccn1)N1CCCCN2[C@@H](CO)[C@H](c3ccc(-c4ccccc4F)cc3)[C@@H]2C1,67*,x,-12,9,26,0
CC(=O)N1C[C@@H]2C(c3ccccc3)[C@H](C1)N2CC1CC1 (some centres undefined),x,x,14,x,x,x
COC(=O)[C@@H]1[C@@H](CO)[C@@H]2Cn3c(ccc(-c4ccccc4F)c3=O)[C@H]1N2Cc1ccccc1,10,x,2,x,-1,0
CC(=O)N1C[C@@H]2N[C@H](C1)C2c1ccc(Br)cc1 (some centres undefined),x,x,-12,x,x,x
C=CC1CN2CCC1C[C@@H]2CO (some centres undefined),-15,1[16.7 µM],x,20,12,-1
c1ccc2nc(N3CCNCC3)ccc2c1,6,-10,2,-6,4,9.8*!
CCC(C)OC(=O)c1c(N)n(Cc2cccs2)c2nc3ccccc3nc12 (centres undefined),x,61*,x,0,x,x
O=c1c2ccccc2nc(CN2CCCCCC2)n1-c1ccc(F)cc1,x,71*,-4,9,x,x
c1ccc(CNCCc2c[nH]c3ccccc23)cc1,7,15,5,8,16,-2
O=[N+]([O-])c1ccc(N2CCCCC2)c2ncccc12,-16,-23,-18,-3,-7,-1
O=C(Cc1ccccn1)N1CCCCN2[C@H](C1)[C@@H](c1ccc(C#Cc3ccccc3)cc1)[C@@H]2CO,10,x,16,7,-7,3
CCCN1[C@@H]2Cn3c(ccc(-c4ccc(F)cc4)c3=O)[C@H]1[C@@H](C(=O)OC)[C@@H]2CO,4,x,16,-8,-3,2
O=C(Cc1ccccn1)N1CCCCN2[C@@H](CO)[C@@H](c3ccc(-c4ccccc4F)cc3)[C@@H]2C1,99*,x,-18,8,12,0
O=c1[nH]c(=O)n(C2CCCCC2)c(O)c1/C=N/N1CCCCC1c1cccnc1 (centres undefined),7,-9,2,6,-4,0
CC(Cc1ccsc1)NCc1cn[nH]c1-c1ccc(F)cc1F (centres undefined),5,63*,11,-7,0,-2
NC(Cc1ccc(O)cc1)C(=O)NN=Cc1ccc(N(CCCl)CCCl)cc1 (centres undefined),14,-4,x,-2,57*,1
C[C@H]1O[C@@H](OC2CC[C@]3(C=O)[C@H]4CC[C@]5(C)[C@@H](C6=CC(=O)OC6)CC[C@]5(O)[C@@H]4CC[C@]3(O)C2)CC2OC(C)(C)OC21 (some centres undefined),108*,82*,1,x,71*,8.6*
COc1ccc(OC(=O)N(C)C[C@H]2OCc3ccccc3-c3c(n(C)c4ccccc34)C(=O)N([C@H](C)CO)C[C@@H]2C)cc1,x,x,-13,-4,6,-1
O=C(Cc1cccnc1)N1CCCCN2[C@H](CO)[C@H](c3ccc(/C=C/c4ccccc4)cc3)[C@@H]2C1,7,x,2,1,5,-1
CCc1ccc(CNCCc2c[nH]c3ccccc23)cc1,-11,78*,-15,16,15,-2
